Assay results taken from PubChem BioAssay.
The source made the active and inactive calls.

What was measured:
[1] = test system: Plasmodium falciparum Sir2 (PF13_0152, Sir2A); experiment: Plasmodium falciparum Sir2A binding compounds – biochemical, small-molecule microarray, 635 nm fluorescence, primary screen (AID 1098); settings: fluorescence 635 nm, higher = more signal;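 further: score merges spot fluorescence intensity with its signal-to-noise ratio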
[2] = probe aDKK1 binding to arrayed compounds – biochemical, biotinylated probe, 635/667 nm fluorescence, primary screen (AID 1099); settings: small-molecule microarray, higher = more signal;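 further: score merges 667nm spot fluorescence with signal to noise across triplicate slides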
[3] = probe aCHRDL2 binding to arrayed compounds – biochemical, biotinylated probe, 635/667 nm fluorescence, primary screen (AID 1100); settings: small-molecule microarray, higher = more signal
[4] = change in splice reporter luminescence, either direction, cell-based, HEK293, spliceosome inhibition project, primary screen (AID 1101); settings: HEK293 splicing luciferase reporter, 24 h, higher = more signal, called active from +8 up or from −8 down;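 further: HEK293 cells carrying a splicing-competent luciferase reporter gene; test concentration not given here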
[5] = target: Fibroblast growth factor 10 (Homo sapiens) (UniProt O15520); experiment: compounds binding fibroblast growth factor 10 – biochemical, small-molecule microarray, 635 nm fluorescence, primary screen (AID 1102); settings: FGF10 binding, fluorescence 635 nm, higher = more signal
Chain of Fibroblast growth factor 10 (Homo sapiens) (O15520 whole entry, looked up): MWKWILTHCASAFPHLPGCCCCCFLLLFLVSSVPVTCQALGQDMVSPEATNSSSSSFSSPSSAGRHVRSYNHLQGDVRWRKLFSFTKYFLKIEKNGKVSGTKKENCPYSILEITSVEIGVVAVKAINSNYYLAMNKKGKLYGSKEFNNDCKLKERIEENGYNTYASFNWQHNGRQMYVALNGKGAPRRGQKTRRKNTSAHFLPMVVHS

[6] = test system: glycogen synthase kinase-3 (GSK3A per assay name; protocol says GSK3B); experiment: compounds binding glycogen synthase kinase-3 – biochemical, small-molecule microarray, 635 nm fluorescence, GSK3A, primary screen (AID 1103); settings: fluorescence 635 nm, higher = more signal; further: the record names both GSK3A and GSK3B
[7] = target: Epidermal growth factor receptor (Homo sapiens) (UniProt P00533); experiment: compounds binding epidermal growth factor receptor – biochemical, small-molecule microarray, 635 nm fluorescence, primary screen (AID 1104); settings: EGFR binding, higher = more signal;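 further: score merges 667 nm emission intensity with spot signal to noise over triplicate slides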
Chain of Epidermal growth factor receptor (Homo sapiens) (P00533 whole entry, looked up): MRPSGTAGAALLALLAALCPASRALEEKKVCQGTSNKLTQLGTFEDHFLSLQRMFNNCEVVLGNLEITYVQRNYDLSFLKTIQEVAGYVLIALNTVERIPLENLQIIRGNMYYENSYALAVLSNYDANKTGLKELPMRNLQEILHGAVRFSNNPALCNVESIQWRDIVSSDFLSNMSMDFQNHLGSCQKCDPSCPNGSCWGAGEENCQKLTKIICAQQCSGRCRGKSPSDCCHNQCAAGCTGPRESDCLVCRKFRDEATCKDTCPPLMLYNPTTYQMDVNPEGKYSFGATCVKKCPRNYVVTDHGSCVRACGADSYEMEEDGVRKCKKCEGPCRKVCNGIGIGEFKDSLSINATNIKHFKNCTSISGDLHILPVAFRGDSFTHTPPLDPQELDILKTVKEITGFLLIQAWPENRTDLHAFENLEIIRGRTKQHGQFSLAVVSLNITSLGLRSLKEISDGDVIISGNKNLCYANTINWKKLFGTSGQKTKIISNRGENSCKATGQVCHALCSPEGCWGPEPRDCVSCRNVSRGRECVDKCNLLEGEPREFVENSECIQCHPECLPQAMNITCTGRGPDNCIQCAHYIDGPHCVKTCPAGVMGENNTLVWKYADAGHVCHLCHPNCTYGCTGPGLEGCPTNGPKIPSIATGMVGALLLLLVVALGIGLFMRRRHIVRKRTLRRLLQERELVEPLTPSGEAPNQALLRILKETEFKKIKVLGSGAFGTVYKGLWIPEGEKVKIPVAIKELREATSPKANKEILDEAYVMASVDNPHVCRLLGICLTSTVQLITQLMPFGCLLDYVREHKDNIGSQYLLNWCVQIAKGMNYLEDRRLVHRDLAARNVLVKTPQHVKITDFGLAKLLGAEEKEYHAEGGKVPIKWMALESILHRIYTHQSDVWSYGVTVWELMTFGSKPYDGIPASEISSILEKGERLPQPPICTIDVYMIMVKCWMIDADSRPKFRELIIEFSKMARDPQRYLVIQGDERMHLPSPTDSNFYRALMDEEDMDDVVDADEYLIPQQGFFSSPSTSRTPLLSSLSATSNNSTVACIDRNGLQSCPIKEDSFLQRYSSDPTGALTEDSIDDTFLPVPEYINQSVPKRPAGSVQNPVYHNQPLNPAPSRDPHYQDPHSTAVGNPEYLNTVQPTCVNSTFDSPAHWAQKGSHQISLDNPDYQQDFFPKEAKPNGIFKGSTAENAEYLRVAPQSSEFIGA

[8] = target: Follistatin-related protein 3 (Homo sapiens) (UniProt O95633); experiment: compounds binding follistatin-related protein 3 – biochemical, small-molecule microarray, 635 nm fluorescence, primary screen (AID 1105); settings: FSTL3 binding, higher = more signal;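 further: score merges emission near 667 nm and signal to noise per printed spot across three slides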
Chain of Follistatin-related protein 3 (Homo sapiens) (O95633 whole entry, looked up): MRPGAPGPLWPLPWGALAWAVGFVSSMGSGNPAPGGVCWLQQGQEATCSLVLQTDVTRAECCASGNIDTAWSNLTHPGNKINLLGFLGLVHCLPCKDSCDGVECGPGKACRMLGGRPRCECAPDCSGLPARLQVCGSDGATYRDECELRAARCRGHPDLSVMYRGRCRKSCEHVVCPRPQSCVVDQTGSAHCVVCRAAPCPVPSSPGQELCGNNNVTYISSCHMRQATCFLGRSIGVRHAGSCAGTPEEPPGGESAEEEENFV

[9] = target: Dickkopf-related protein 1 (Homo sapiens) (UniProt O94907); experiment: small molecules binding DKK1 protein – biochemical, small-molecule microarray, 635 nm fluorescence scan, primary screen (AID 1106); settings: higher = more signal;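 further: score merges emission near 667 nm with signal to noise over three replicate slides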
Chain of Dickkopf-related protein 1 (Homo sapiens) (O94907 whole entry, looked up): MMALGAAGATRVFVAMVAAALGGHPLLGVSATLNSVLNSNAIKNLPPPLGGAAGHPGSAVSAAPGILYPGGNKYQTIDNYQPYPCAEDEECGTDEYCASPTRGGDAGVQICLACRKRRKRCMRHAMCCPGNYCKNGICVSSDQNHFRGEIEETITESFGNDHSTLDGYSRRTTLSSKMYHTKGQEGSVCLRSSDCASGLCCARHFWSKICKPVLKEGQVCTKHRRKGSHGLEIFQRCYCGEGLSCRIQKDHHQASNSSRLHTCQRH

[10] = test system: Inhibin beta A chain (activin A); experiment: small molecules binding activin A – biochemical, small-molecule microarray, 635 nm fluorescence scan, primary screen (AID 1107); settings: INHBA, higher = more signal;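 further: mouse activin A protein probed at 4.33 µg/mL on printed slides; score merges bound-protein fluorescence near 667 nm with spot signal-to-noise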
[11] = test system: Human papillomavirus type 1a protein E7 (residues 44-93); experiment: small molecules binding HPV E7 44-93 – biochemical, small-molecule microarray, residues 44-93, 635 nm fluorescence, primary screen (AID 1108); settings: fluorescence 635 nm, higher = more signal;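 further: E7 fragment applied at 1 µg/mL in TBST for 1 h at 4 C; score combines spot fluorescence with its signal to noise ratio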
[12] = hepatitis C replication reporter changes, two-sided – Huh7 cells, luciferase reporter, HCV replication inhibitor project, primary screen (AID 1109); settings: Huh7 HCV replicon luciferase reporter, 48 h; higher = more signal;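 further: huh7 hepatoma cells harbouring a luciferase neomycin HCV replicon reporter; luciferase luminescence as measure of HCV replicon replication; test concentration not given here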
[13] = target: Left-right determination factor 2 (Homo sapiens) (UniProt O00292); experiment: small molecules binding LEFTY2 protein – biochemical, small-molecule microarray, 635 nm fluorescence scan, primary screen (AID 1110); settings: higher = more signal
Chain of Left-right determination factor 2 (Homo sapiens) (O00292 whole entry, looked up): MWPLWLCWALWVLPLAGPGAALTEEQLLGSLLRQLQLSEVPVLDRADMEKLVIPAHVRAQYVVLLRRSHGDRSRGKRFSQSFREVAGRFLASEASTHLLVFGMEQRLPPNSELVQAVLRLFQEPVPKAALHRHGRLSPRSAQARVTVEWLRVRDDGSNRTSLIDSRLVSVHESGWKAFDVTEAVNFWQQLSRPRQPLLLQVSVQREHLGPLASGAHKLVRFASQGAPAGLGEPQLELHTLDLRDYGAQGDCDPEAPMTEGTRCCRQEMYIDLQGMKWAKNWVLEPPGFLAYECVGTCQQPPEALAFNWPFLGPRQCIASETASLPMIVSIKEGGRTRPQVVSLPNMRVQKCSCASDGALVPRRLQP

[14] = target: Calmodulin-1 (Homo sapiens) (UniProt P0DP23); experiment: small molecules binding calmodulin-1 with EGTA – biochemical, small-molecule microarray, Cy5-labelled CALM1, profiling panel (AID 1111); settings: Cy5-CALM1 binding fluorescence, higher = more signal;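 further: labelled calmodulin applied in Tris saline Tween buffer holding calcium plus EGTA and DTT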
[15] = target: Calmodulin-1 (Homo sapiens) (UniProt P0DP23); experiment: small molecules binding Ca-loaded calmodulin-1 – biochemical, small-molecule microarray, Cy5-labelled CALM1, plus calcium, artefact control for SMM control-protein annotation, profiling panel (AID 1112); settings: Cy5-CALM1 binding fluorescence, higher = more signal;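 further: score merges spot fluorescence with signal to noise from triplicate slides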
[16] = probe aWnt5a binding to arrayed compounds – biochemical, biotinylated probe, 635/667 nm fluorescence, primary screen (AID 1113); settings: small-molecule microarray, higher = more signal;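 further: score merges 667 nm fluorescence intensity with signal-to-noise per printed feature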
[17] = probe aShh binding to arrayed compounds – biochemical, biotinylated probe, 635/667 nm fluorescence, primary screen (AID 1114); settings: small-molecule microarray, higher = more signal;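 further: probe is biotin-labelled aShh protein from a stem cell growth factor screen; measures binding of labelled protein to compounds printed on the slide; score merges feature fluorescence at 667 nm with signal-to-noise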
[18] = probe aNog binding to arrayed compounds – biochemical, biotinylated probe, 635/667 nm fluorescence, primary screen (AID 1115); settings: small-molecule microarray, higher = more signal;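 further: probe is biotinylated aNog protein used at 0.15 µg/mL for 1 h at 4 C; z-score combines 667 nm fluorescence of each spot with its signal to noise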
[19] = target: Torsin-1A-interacting protein 1 (Homo sapiens) (UniProt Q5JTV8); experiment: compound microarray binding of lysate hLAP1 – cell lysate, small-molecule microarray, COS7 lysate, 635/667 nm fluorescence, primary screen (AID 1116); settings: 635 nm fluorescence, higher = more signal
Chain of Torsin-1A-interacting protein 1 (Homo sapiens) (Q5JTV8 whole entry, looked up): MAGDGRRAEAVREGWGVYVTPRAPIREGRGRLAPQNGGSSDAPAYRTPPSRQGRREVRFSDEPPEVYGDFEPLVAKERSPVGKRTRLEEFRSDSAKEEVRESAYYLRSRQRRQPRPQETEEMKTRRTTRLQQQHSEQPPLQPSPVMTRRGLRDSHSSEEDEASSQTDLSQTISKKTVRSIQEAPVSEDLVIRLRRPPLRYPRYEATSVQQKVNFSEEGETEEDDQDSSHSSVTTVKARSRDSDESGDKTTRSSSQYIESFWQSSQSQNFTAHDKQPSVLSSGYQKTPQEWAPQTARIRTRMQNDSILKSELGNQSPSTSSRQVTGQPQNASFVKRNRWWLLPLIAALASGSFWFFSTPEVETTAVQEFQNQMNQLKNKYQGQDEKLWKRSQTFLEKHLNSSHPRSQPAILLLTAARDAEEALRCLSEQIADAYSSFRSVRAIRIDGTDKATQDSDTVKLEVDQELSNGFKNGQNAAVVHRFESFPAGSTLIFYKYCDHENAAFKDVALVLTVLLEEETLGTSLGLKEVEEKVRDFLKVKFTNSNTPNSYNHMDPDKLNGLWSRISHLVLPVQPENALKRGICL

[20] = target: Alpha-bungarotoxin (Bungarus multicinctus) (UniProt P60615); experiment: compounds binding labelled alpha-BTX control protein – biochemical, small-molecule microarray, Alexa647 label, 635/667 nm fluorescence, artefact control for SMM control protein annotation, profiling panel (AID 1117); settings: alpha-BTX-A647 binding fluorescence, higher = more signal
Chain of Alpha-bungarotoxin (Bungarus multicinctus) (P60615 whole entry, looked up): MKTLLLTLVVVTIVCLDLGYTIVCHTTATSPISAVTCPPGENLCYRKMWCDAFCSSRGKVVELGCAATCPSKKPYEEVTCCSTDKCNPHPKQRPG

Row | Compound | composite z-score [1] | composite z-score [2] | composite z-score [3] | z-score [4] | composite z-score [5] | composite z-score [6] | composite z-score [7] | composite z-score [8] | composite z-score [9] | composite z-score [10] | composite z-score [11] | z-score [12] | composite z-score [13] | composite z-score [14] | composite z-score [15] | composite z-score [16] | composite z-score [17] | composite z-score [18] | composite z-score [19] | composite z-score [20]
1 | C=CCOC(=O)[C@@H]1[C@H]2C(=O)O[C@H](c3ccccc3)[C@H](c3ccccc3)N2[C@H](c2ccc(OCCOC(=O)[C@H]3C[C@H]4C(=O)N[C@@H](CCCCNC(C)=O)C(=O)N4[C@H]3c3cccc(OCCO)c3)cc2)[C@@]12C(=O)Nc1ccc(I)cc12 | 1.52 | 0.453 | 0.182 | 0.357 (inactive) | 0.909 | 1.32 | 0.771 | 1.23 | 1.45 | 0.124 | 0.721 | -1.03 | 0.642 | 0.277 | -0.759 | -0.096 | 0.0725 | -0.0317 | 0.97 | 1.54
2 | O=C1C2C=CC(C(O)c3cc(C(F)(F)F)cc(C(F)(F)F)c3)N(Nc3ccc([N+](=O)[O-])cc3)C2C(=O)N1c1ccccc1 (stereo not given) | 0.905 | 0.359 | 0.499 | 0.765 (inactive) | 0.902 | 1.34 | 0.437 | 1.39 | -0.246 | -0.0083 | 1.42 | -3.71 | 0.511 | 1.65 | 0.311 | 0.055 | -0.224 | 0.605 | 0.185 | 1.59
3 | CC[C@@H]1[C@H]2C3C(=O)N(CC)C(=O)C3CC(=O)[C@H]2[C@H](c2ccc(C)cc2)N1S(=O)(=O)c1ccc(C)cc1 (stereo not given in full) | 1.11 | 0.415 | 0.46 | 0.16 (inactive) | 0.894 | 1.27 | 0.183 | 0.955 | 0.0029 | 0.617 | 1.4 | -2.17 | 0.174 | 1.01 | 0.715 | -0.124 | -0.0035 | -0.115 | -0.154 | 0.484
4 | COc1ccc(C(O)C2C=CC3C(=O)N(Cc4ccccc4)C(=O)C3N2n2cnnc2)c2ccccc12 (stereo not given) | 1.83 | -0.0611 | 0.873 | -0.781 (inactive) | -1.12 | 0.233 | -1.17 | 0.127 | -1.45 | 0.48 | 1.52 | -0.6 | -1.55 | 0.0664 | -0.269 | -0.12 | -0.195 | 0.657 | 1.2 | -0.438
5 | CC1CC/C=C\[C@H]2OC34C=CCN(CCN5CCOCC5)C(=O)[C@H]3N(CCO)C(=O)[C@@H]4C2C(=O)O1 (stereo not given in full) | -0.778 | -0.31 | 0.293 | -0.81 (inactive) | -0.992 | -0.831 | -0.707 | -0.781 | -0.137 | 0.761 | -1.99 | -0.504 | -1.2 | -0.714 | -0.307 | -0.166 | -0.154 | -0.145 | 0.0159 | -1.02
6 | Cc1ccc(S[C@]2(C(=O)NC(C)C)CC(=O)N(C3Cc4ccccc4C3)[C@@H]2c2ccc(CO)cc2I)cc1 | 0.944 | -0.253 | -0.398 | -1.44 (inactive) | -0.651 | 0.1 | -0.922 | -1.13 | -1.18 | -0.696 | -0.803 | -2.19 | -2.04 | -0.625 | -1.08 | -0.596 | -0.291 | -1.12 | -0.664 | -0.365
7 | CN(C)CCCNC(=O)[C@@H]1c2ccccc2C(=O)N(CC23CC4CC(CC(C4)C2)C3)[C@H]1c1ccc(CO)cc1 | 1.15 | -0.46 | 0.296 | -0.751 (inactive) | 1.17 | 0.98 | 0.425 | 1.15 | 0.872 | -0.111 | 1.47 | -3.1 | 0.832 | 0.309 | -0.632 | 0.0215 | -0.542 | -0.403 | 0.858 | 1.65
8 | C=CC[C@@H](OC(=O)Nc1ccc(OC)cc1)c1ccc(OCCO)cc1 | 0.468 | -0.211 | 0.979 | -0.694 (inactive) | -1.77 | -0.711 | -1.99 | -0.993 | -2.37 | -2.6 | -1.65 | 1.51 | -1.8 | -1.4 | -0.819 | -0.224 | 0.0723 | -0.364 | -0.326 | -0.809
9 | Cc1ccc(S[C@]2(C(=O)NCC(C)C)CC(=O)N(Cc3ccccc3Cl)[C@@H]2c2ccc(CO)cc2I)cc1 | 1.22 | 0.117 | 0.791 | -0.611 (inactive) | -0.85 | -0.408 | -0.409 | -0.615 | -0.557 | 0.67 | 0.409 | -1.55 | -1.16 | -0.363 | -0.0595 | 0.31 | -0.221 | 0.515 | 0.359 | 1.48
10 | COC(=O)[C@@]1(Cc2ccc(OC)cc2)[C@H]2c3cc(C(=O)N(C)C)n(CCc4c[nH]c5ccc(O)cc45)c3C[C@H]2CN1C(=O)c1ccccc1 | 1.06 | 1.43 | 0.984 | -1.65 (inactive) | 0.934 | 1.12 | 0.562 | 1.23 | -0.509 | 1.26 | 1.06 | -0.0903 | -0.217 | 1.83 | 1.25 | -0.0196 | 0.488 | 2.27 | 1.3 | 1.28
11 | CCCc1cccc(=O)o1 | 0.521 | -0.161 | -0.401 | -0.396 (inactive) | 0.215 | 1.04 | -0.21 | 0.182 | 0.646 | 1.06 | 0.364 | -0.672 | 0.427 | 0.0369 | -0.116 | 0.0037 | 0.0723 | 0.0638 | 0.898 | 0.696
